PubChem BioAssay AID488841 (Sanford-Burnham Center for Chemical Genomics, 2010)
About 380 (27%) of roughly 1,400 compounds were called active.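 The calls were made as follows: active = mean inhibition above 50% across duplicate retests at 10 µM; inactive = the rest.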 Some of the results follow.

Assay: inhibition of NALP1/ASC/caspase-1 reporter signal in yeast, confirmation, NALP1 inhibitor project, S. cerevisiae, luminescence, single concentration (AID 488841);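 also: plate controls were DMSO in galactose medium for no effect and cells in plain SD medium for full effect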
Conditions: S. cerevisiae NALP1/ASC/Caspase-1 reporter, beta-gal luminescence; at 10 µM; hits give high values
With `COc1ccc(CC2(C)OC(c3ccc(C)cc3)=NN2C(C)=O)cc1` (stereo not given) the inhibition was 55.5% (active).
For `COc1cccc(OCc2ccc(C(=O)NCC3CCCO3)cc2)c1` (stereo not given), the inhibition was 36.2% (inactive).
With `CC(C)CC(=O)c1c[nH]c(C(=O)NCc2cccs2)c1` the inhibition was 22.6% (inactive).
In the case of `COc1cc(C2SCC(=O)N2CCCN(C)C)cc(OC)c1OC` (stereo not given), the inhibition is reported as 17.5% (inactive).
With `O=C(Nc1ccccc1)Nc1ccc(Br)cc1F` the inhibition was 50.3% (active).
In the case of `CCCc1cc(C(=O)O)c2ccccc2n1`, the inhibition is reported as 27.6% (inactive).
With `O=C(CCC1CCCCC1)N1CCN(Cc2ccc3c(c2)OCO3)CC1` the inhibition was 59.6% (active).
With `Cc1ccccc1N=C/C=C1\N(C)c2ccccc2C1(C)C` the inhibition was 31.9% (inactive).
In the case of `O=S(=O)(NC1CCCCC1)c1ccc(F)c2ccccc12`, the inhibition is reported as 51.6% (active).
For `Cc1cc(C(C)(C)C)cc(S(=O)(=O)Nc2ccc(O)c(C(=O)O)c2)c1C`, the inhibition was 24.9% (inactive).
In the case of `CCCCCCOc1ccc(/C(C)=N/NC2=NCCN2)cc1`, the inhibition is reported as 51.5% (active).
With `Cc1cccc(C)c1NC(=O)C(Cl)C(=O)c1ccccc1` (stereo not given) the inhibition was 12.7% (inactive).
For `CC(C)N1CCC2(CC1)N=C(c1ccc3c(c1)OCO3)CC(c1cc(Cl)ccc1O)N2` (stereo not given), the inhibition was 62.8% (active).
In the case of `CCCCCCC(=O)N(O)C1CC(=O)N(Cc2ccccc2)C1=O` (stereo not given), the inhibition is reported as 15.2% (inactive).
For `Nc1nc(NCc2ccco2)nc(N2CCCCCC2)c1[N+](=O)[O-]`, the inhibition was 62.6% (active).
In the case of `CC(C)Oc1ccc(NC(=O)CCC(=O)O)cc1`, the inhibition is reported as 21.6% (inactive).
In the case of `CC1=CC(C)(C)Nc2ccc(OC(=O)C(C)N3C(=O)c4ccccc4C3=O)cc21` (stereo not given), the inhibition is reported as 32.8% (inactive).
In the case of `O=[N+]([O-])c1ccc(N2CCN(C(=S)Nc3ccccc3)CC2)cc1`, the inhibition is reported as 32% (inactive).
In the case of `COc1ccc(-c2nc(CCNC(=O)c3cccs3)cs2)cc1`, the inhibition is reported as 41.9% (inactive).
With `O=C(CSCc1cccc(Cl)c1)Nc1ccccc1-c1ccccc1` the inhibition was 35% (inactive).
For `COc1ccc(CNCC(O)(c2ccccc2)c2ccc(Cl)cc2)cc1` (stereo not given), the inhibition was 57.9% (active).
For `CC1CCCN(CCC(=O)c2ccc(Br)cc2)C1` (stereo not given), the inhibition was 28.8% (inactive).
In the case of `N#CC(C#N)=C(Nc1ccc(F)cc1)SCc1cccc(Br)c1`, the inhibition is reported as 50.1% (active).
In the case of `Cc1[nH][nH]c(=O)c1C(c1ccc(-c2ccc(Cl)c(Cl)c2)o1)c1c(C)[nH][nH]c1=O`, the inhibition is reported as 24.6% (inactive).
In the case of `O=C(OCCN1CCCCC1)c1cc2ccccc2o1`, the inhibition is reported as 22.6% (inactive).
With `COCCCNCCOc1cc(C(C)C)ccc1C` the inhibition was 30.8% (inactive).
With `O=C(c1ccco1)N1CCN(Cc2cn[nH]c2-c2cccc3ccccc23)CC1` the inhibition was 25.2% (inactive).
With `Clc1ccc(OCCN2CCCCC2)cc1Cl` the inhibition was 39.4% (inactive).
With `CC1=C(C)/C(=N\OS(=O)(=O)c2ccc(C)cc2)C=CC1=O` the inhibition was 79.5% (active).
With `Cc1ccc2nc(NC(=O)c3ccc4ncsc4c3)sc2c1` the inhibition was 30.2% (inactive).
In the case of `COc1ccccc1OCC(=O)NCCSCc1ccc(Cl)cc1`, the inhibition is reported as 56.6% (active).
With `COc1ccc(/C=C\c2onc(C)c2S(=O)(=O)N2CCC(C(=O)NCc3ccco3)CC2)cc1` the inhibition was 41.2% (inactive).
With `Cc1c(N)c(C(C)(C)C)cc(C(C)(C)C)c1[N+](=O)[O-]` the inhibition was 29.1% (inactive).
In the case of `O=C(Cc1cccs1)Nc1nc(-c2ccc(F)cc2F)cs1`, the inhibition is reported as 71.6% (active).
With `CS(=O)(=O)N(Cc1ccccc1)c1ccc(C(=O)Nc2ccc3c(c2)OCO3)cc1` the inhibition was 33.1% (inactive).
In the case of `O=c1ncn(-c2cccc(F)c2)c2ncccc12`, the inhibition is reported as 37.1% (inactive).
In the case of `Cn1c2c(c(=O)n(C)c1=O)C(NC(=O)C(C)(C)C)(C(F)(F)F)C(=O)N2` (stereo not given), the inhibition is reported as 24.3% (inactive).
For `CCSc1nnc(NC(=O)c2ccc(C)o2)s1`, the inhibition was 54.3% (active).
In the case of `CC(C)NC(=O)c1ccc(COCC(F)(F)F)cc1`, the inhibition is reported as 41.5% (inactive).
With `CN(C)c1ccc(N/C=C/C(=O)c2ccccc2)cc1` the inhibition was 35.4% (inactive).
In the case of `Cc1ccc(C(=O)c2no[n+]([O-])c2C(=O)c2ccc(C)cc2)cc1`, the inhibition is reported as 58.2% (active).
For `NC(=O)C1(N2CCCCC2)CCN(Cc2nc(-c3cccs3)no2)CC1`, the inhibition was 37.5% (inactive).
In the case of `O=c1[nH][nH]c(-c2ccccc2O)c1C(C[N+](=O)[O-])c1ccc(Cl)cc1Cl` (stereo not given), the inhibition is reported as 37.8% (inactive).
With `O=C(CN1CCN(c2ccccc2)CC1)Nc1ccc2c(c1)CCC2` the inhibition was 22.7% (inactive).
In the case of `CN(Cc1ccccc1)c1ncnc2c1cnn2-c1ccccc1`, the inhibition is reported as 49.5% (inactive).
For `O=C(COC(=O)/C=C/c1cccs1)Nc1nc(-c2ccccc2)cs1`, the inhibition was 13.8% (inactive).
In the case of `CCN(C(=O)COC(=O)c1cccnc1Nc1cccc(C(F)(F)F)c1)C1CCS(=O)(=O)C1` (stereo not given), the inhibition is reported as 45.4% (inactive).
For `CN(C)C(C)(C)C#CCC(c1ccccc1)c1ccccc1`, the inhibition was 61.6% (active).
For `CCCNCC1COc2ccccc2O1` (stereo not given), the inhibition was 31.2% (inactive).
In the case of `O=C(Nc1nc2c(c(=O)[nH]1)CCCC2)C1CC1`, the inhibition is reported as 27% (inactive).
For `COc1ccccc1OCCN1CSC(=S)N(C)C1`, the inhibition was 47% (inactive).
With `O=C(NCCc1csc(-c2ccccc2)n1)c1ccc(Br)o1` the inhibition was 57.4% (active).
With `COc1ccc2oc(=Nc3ccccc3)c(-c3nc4ccccc4[nH]3)cc2c1` the inhibition was 38% (inactive).
For `Nc1[nH]ncc1N=Nc1ccc(Cl)cc1`, the inhibition was 56.7% (active).
In the case of `COC(=O)c1ccc(NC(=O)c2ccccc2N(C)S(=O)(=O)c2ccccc2)cc1`, the inhibition is reported as 37% (inactive).
With `CCn1nccc1C(=O)Nc1ccc(Cl)cn1` the inhibition was 35.4% (inactive).
With `O=C(CSCc1ccc(F)cc1)NCc1ccco1` the inhibition was 35.4% (inactive).
With `O=C1C=CC(=O)N1CCNc1ncc(C(F)(F)F)cc1Cl` the inhibition was 46.6% (inactive).
In the case of `O=C(NC(N1CCOCC1)C(Cl)(Cl)Cl)c1ccc(Br)cc1` (stereo not given), the inhibition is reported as -17.9% (inactive).
With `Cc1ccn2cc(-c3ccc(NC(=O)c4ccco4)cc3)nc2c1` the inhibition was 82.7% (active).
With `CCOC(=O)C1CCCCN1Cc1ccc(F)c(Br)c1` (stereo not given) the inhibition was 31.7% (inactive).
For `Brc1cccc(OCCN2CCCCC2)c1`, the inhibition was 44.9% (inactive).
For `Cc1cc2ncn(/N=C/c3ccc([N+](=O)[O-])s3)c2cc1C`, the inhibition was 65.3% (active).
With `COc1ccc(NC(=O)C2CCN(C(=O)c3ccc(OC)cc3)CC2)cc1` the inhibition was 18.7% (inactive).
With `CCn1c(SCC(=O)Nc2oc(-c3ccccc3)c(-c3ccccc3)c2C#N)nnc1-c1cc(OC)cc(OC)c1` the inhibition was 22.6% (inactive).
